# From PubChem BioAssay
# Calls of active or inactive are those of the source. Unless noted, no rule for the calls is given here.
# Columns and labels:
# [1] = resazurin metabolic signal in HepG2 cells – cell-based, resazurin fluorescence, 24 h, PK04 Diversity Set, profiling panel (AID 1172); conditions: HepG2 viability, higher = more signal
# [2] = budding yeast growth changes without added modifier – OD600, strain BY4716, 24 h, basal condition, primary screen (AID 1173); conditions: S. cerevisiae BY4716 growth, OD600, 24 h; higher = more signal, called active from +8 up or from −8 down
# [3] = viability profiling in MM1S myeloma cells – cell-based, resazurin fluorescence, basal, 24 h, PK04 Diversity Set, profiling panel (AID 1174); conditions: higher = more signal, called active from +8 up or from −8 down;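 also: MM1S multiple myeloma cell line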
# [4] = target: Dihydroorotate dehydrogenase (quinone), mitochondrial (Plasmodium falciparum (isolate 3D7)) (UniProt Q08210); assay: inhibition of P. falciparum DHODH – biochemical, C-terminal His tag, absorbance 600 nm, primary screen (AID 1175); conditions: PfDHODH enzyme, DCIP absorbance 600 nm; higher = more signal, called active from +8 up or from −8 down;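 also: recombinant parasite enzyme with a five histidine tag at its C terminus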
# Dihydroorotate dehydrogenase (quinone), mitochondrial (Plasmodium falciparum (isolate 3D7)), sequence (Q08210 whole entry, looked up): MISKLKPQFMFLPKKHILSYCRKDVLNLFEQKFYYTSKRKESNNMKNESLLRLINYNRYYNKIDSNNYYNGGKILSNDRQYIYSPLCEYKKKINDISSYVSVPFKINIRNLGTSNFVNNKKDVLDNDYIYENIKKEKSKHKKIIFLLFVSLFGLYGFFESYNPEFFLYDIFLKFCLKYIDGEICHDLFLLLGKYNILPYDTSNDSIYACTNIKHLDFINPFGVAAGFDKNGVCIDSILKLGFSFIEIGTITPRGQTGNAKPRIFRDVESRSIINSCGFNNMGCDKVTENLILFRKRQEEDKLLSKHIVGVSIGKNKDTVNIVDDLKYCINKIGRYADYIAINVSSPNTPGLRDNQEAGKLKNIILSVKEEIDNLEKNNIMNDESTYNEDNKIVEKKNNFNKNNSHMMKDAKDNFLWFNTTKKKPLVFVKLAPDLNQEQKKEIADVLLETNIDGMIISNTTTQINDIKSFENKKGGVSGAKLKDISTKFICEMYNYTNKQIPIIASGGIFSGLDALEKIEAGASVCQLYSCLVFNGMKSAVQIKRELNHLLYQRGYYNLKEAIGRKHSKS
# [5] = inhibition of PAO1 biofilm formation – strain PAO1, LB-PBS medium, absorbance 600 nm, primary screen (AID 1176); conditions: P. aeruginosa PAO1 growth/biofilm, A600, 12 h; higher = more signal
# [6] = growth modulation of vineyard yeast isolate – strain RM11-1a, OD600, basal, 24 h, primary screen (AID 1177);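 also: cultures grown under basal conditions with no added stressor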; conditions: S. cerevisiae RM11-1a growth, OD600, 24 h; higher = more signal, called active from +8 up or from −8 down
# [7] = growth of efflux-deficient E. coli DRC39 – strain DRC39, OD650, 24 h, E. coli filamentation inducers, primary screen (AID 1178);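 also: growth measured as culture turbidity by optical density at 650 nm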; conditions: E. coli DRC39 acrAB, higher = more signal, called active from +8 up or from −8 down
# [8] = growth of efflux-deficient E. coli DRC39 – strain DRC39, OD650, 48 h, E. coli filamentation inducers, primary screen (AID 1179);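 also: screen aims at cell division blockers that make cells filament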; conditions: E. coli DRC39 delta-acrAB growth, higher = more signal, called active from +8 up or from −8 down
# [9] = viability profiling in RPMI8226 myeloma cells – cell-based, resazurin fluorescence, basal, 24 h, PK04 Diversity Set, profiling panel (AID 1180); conditions: higher = more signal;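 also: RPMI8826 multiple myeloma cell line at 5000 cells per well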
# [10] = target: E3 ubiquitin-protein ligase XIAP (Homo sapiens) (UniProt P98170); assay: small molecules binding XIAP protein – biophysical, small-molecule microarray, fluorescence 635 nm, primary screen (AID 1181); conditions: higher = more signal;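 also: score merges 667 nm emission and signal to noise over triplicate slides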
# E3 ubiquitin-protein ligase XIAP (Homo sapiens), sequence (P98170 whole entry, looked up, the tested form may be a part): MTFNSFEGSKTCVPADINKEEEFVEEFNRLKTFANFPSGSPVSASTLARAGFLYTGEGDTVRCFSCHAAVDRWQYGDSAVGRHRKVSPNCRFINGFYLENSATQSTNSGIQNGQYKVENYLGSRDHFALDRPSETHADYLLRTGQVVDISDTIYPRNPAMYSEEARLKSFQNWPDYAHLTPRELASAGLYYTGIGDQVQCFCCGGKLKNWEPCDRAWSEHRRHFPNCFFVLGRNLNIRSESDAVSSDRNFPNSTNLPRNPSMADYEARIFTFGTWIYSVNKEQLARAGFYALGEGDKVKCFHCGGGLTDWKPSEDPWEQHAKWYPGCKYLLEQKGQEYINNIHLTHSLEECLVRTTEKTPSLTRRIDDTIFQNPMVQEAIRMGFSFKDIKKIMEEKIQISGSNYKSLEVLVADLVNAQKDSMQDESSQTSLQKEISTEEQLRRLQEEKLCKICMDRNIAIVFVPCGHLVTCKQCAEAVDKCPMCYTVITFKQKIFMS
# [11] = system: XIP peptide (Xip251-270) binding; assay: XIP fragment 251-270 binding compounds – biochemical, small-molecule microarray, fluorescence 635/667 nm, 0.1 µg/mL protein, primary screen (AID 1182); conditions: fluorescent protein binding, 635 nm, higher = more signal, called active from +8 up or from −8 down
# XIP peptide (Xip251-270) = assay: compounds binding XIP fragment 251-270 – biochemical, small-molecule microarray, fluorescence 635/667 nm, 0.5 µg/mL protein, primary screen (AID 1183); conditions: fluorescence 635 nm, higher = more signal
# [12] = blood-stage malaria parasite viability loss – strain 3D7, DAPI fluorescence, 100 nL, primary screen (AID 1184);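 also: parasites grown inside human red blood cells in medium with human serum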; conditions: P. falciparum 3D7 growth, 3 d, higher = more signal
# [13] = target: Homeobox protein Hox-A13 (Mus musculus) (UniProt Q62424); assay: disruptors of Hoxa13 oligonucleotide interaction – biochemical, fluorescence polarization, labeled oligonucleotide, primary screen (AID 1185); conditions: Hoxa13:DNA binding, 15 min, higher = more signal, called active from +8 up or from −8 down
# Homeobox protein Hox-A13 (Mus musculus), sequence (Q62424 whole entry, looked up): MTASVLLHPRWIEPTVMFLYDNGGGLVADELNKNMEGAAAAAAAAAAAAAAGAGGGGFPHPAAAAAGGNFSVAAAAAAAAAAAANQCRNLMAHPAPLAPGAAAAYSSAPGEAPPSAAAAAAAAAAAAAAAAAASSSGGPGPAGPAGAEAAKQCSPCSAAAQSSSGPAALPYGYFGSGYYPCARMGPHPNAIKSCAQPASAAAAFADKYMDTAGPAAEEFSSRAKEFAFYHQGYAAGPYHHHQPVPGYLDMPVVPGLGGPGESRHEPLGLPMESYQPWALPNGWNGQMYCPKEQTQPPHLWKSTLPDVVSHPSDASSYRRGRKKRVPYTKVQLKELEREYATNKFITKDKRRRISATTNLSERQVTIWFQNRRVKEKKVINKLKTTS
Compound,z-score [1],z-score [2],z-score [3],composite z-score [4],z-score [5],z-score [6],z-score [7],z-score [8],z-score [9],composite z-score [10],composite z-score [11],composite z-score (XIP peptide (Xip251-270)),z-score [12],z-score [13]
O=C1CCCC2OC12C(O)CCc1ccccc1 (centres undefined),-1.06,-0.372 (inactive),-0.397 (inactive),-0.103 (inactive),-0.127 (inactive),0.142 (inactive),0.637 (inactive),0.489 (inactive),0.145,-0.0238,-0.128 (inactive),-0.213,0.307,-0.663 (inactive)
COc1ccc(-c2nc3c(c4c2C[C@H](C)OC4)CN(CCC(C)C)CC3)cc1,-0.182,-0.827 (inactive),-0.145 (inactive),-0.133 (inactive),0.262 (inactive),0.602 (inactive),1.15 (inactive),0.479 (inactive),-0.239,-0.0559,0.731 (inactive),0.653,0.888,-5.51 (inactive)
CCOC(=O)CCN1C(=O)[C@H]2[C@H]3[C@H](O)[C@H](O)CC(=NOC[C@@H](O)COCc4ccco4)[C@H]3CC[C@H]2C1=O,-0.749,-11.7 (active),-0.0452 (inactive),-2.45 (inactive),0.0122 (inactive),-0.788 (inactive),0.558 (inactive),-0.899 (inactive),-0.424,0.123,0.378 (inactive),0.328,-1.44,-3.71 (inactive)
COC(=O)[C@@H]1CC[C@H](C)[C@@H](c2ccc(C)cc2)N1C(=O)c1ccc(C=NOC[C@@H](O)COCc2ccco2)cc1,-0.609,-0.346 (inactive),-1.06 (inactive),0.13 (inactive),0.147 (inactive),0.0787 (inactive),0.462 (inactive),0.663 (inactive),-1.49,-0.0891,-0.484 (inactive),-1.03,-2.31,-6.19 (inactive)
Cc1cc2c(nc1C)CCCN2CC(C)ON=C1[C@H]2CCn3c(=O)n(-c4ccccc4)c(=O)n3[C@H]2[C@H](O)[C@@H]2O[C@H]12 (some centres undefined),-0.942,-0.286 (inactive),-0.222 (inactive),-0.153 (inactive),0.381 (inactive),-0.488 (inactive),-1.05 (inactive),-1.98 (inactive),-0.745,0.0483,0.117 (inactive),0.32,0.0318,-8.15 (active)
Cc1cc2c(nc1C)CCCN2CC(O)CN1CCN(C)CC1 (centres undefined),-0.406,-0.428 (inactive),-0.709 (inactive),-1.14 (inactive),1.02 (inactive),-0.185 (inactive),-0.233 (inactive),-0.125 (inactive),-0.0252,1.64,1.11 (inactive),0.362,0.547,-3.1 (inactive)
O=C1[C@H]2[C@H]3[C@H](O)[C@H](O)CC(=NOCc4ccccc4)[C@@H]3CC[C@H]2C(=O)N1C1CCCCC1,-0.116,-3.16 (inactive),-0.321 (inactive),0.35 (inactive),1.29 (inactive),0.594 (inactive),-0.315 (inactive),-0.881 (inactive),-0.456,-0.144,-0.112 (inactive),0.0602,-0.368,-5.72 (inactive)
CCOC(=O)[C@H](Cc1ccccc1)NC(=O)CCC1CC(OC(=O)NCCc2ccc(F)cc2)CC2(CCCC(COC(=O)NCC(c3ccccc3)c3ccccc3)O2)O1 (some centres undefined),0.506,0.167 (inactive),-0.874 (inactive),-0.219 (inactive),0.0494 (inactive),0.509 (inactive),0.565 (inactive),-0.563 (inactive),0.489,-0.161,-0.295 (inactive),0.651,-1.39,-4.95 (inactive)
Cn1c(=O)n2n(c1=O)[C@H]1[C@H](O)[C@@H]3O[C@@H]3C(=NOC[C@@H](O)COCc3ccco3)[C@H]1CC2,-0.31,-0.419 (inactive),-0.877 (inactive),0.0599 (inactive),0.823 (inactive),-0.17 (inactive),-0.157 (inactive),0.317 (inactive),-0.378,-0.0382,3.04 (inactive),0.265,0.192,0.445 (inactive)
CC(C)CON=C1C[C@@H](O)[C@@H](O)[C@@H]2[C@@H]3C(=O)N(Cc4ccccc4)C(=O)[C@@H]3CC[C@@H]12,0.854,-0.608 (inactive),0.334 (inactive),-0.282 (inactive),-0.495 (inactive),0.407 (inactive),0.426 (inactive),0.918 (inactive),0.731,-0.242,-0.347 (inactive),-0.229,-0.388,-0.596 (inactive)
CO[C@@H]1COC(=O)[C@H](C)NC(=O)[C@@H](C)COC(=O)CCC[C@H]1C,0.868,0.0728 (inactive),-0.516 (inactive),-0.926 (inactive),-0.892 (inactive),0.0233 (inactive),0.277 (inactive),-0.297 (inactive),-0.0734,-0.153,0.144 (inactive),0.652,-0.0339,-2.16 (inactive)
COc1cccc([C@H]2Oc3ccc(OC)cc3C(=NOC(C)CN3CCCc4nc(C)c(C)cc43)[C@@H]2O)c1 (some centres undefined),-0.948,-0.872 (inactive),-0.944 (inactive),0.956 (inactive),-0.136 (inactive),-0.168 (inactive),-0.0128 (inactive),-0.565 (inactive),-0.948,0.271,0.22 (inactive),-0.452,-1.06,-8.09 (active)
C[C@@H]1C=CCC(=O)OC[C@H](C)C(=O)OC[C@H]2O[C@H]1C=C[C@H]2O,0.0061,-0.368 (inactive),0.313 (inactive),0.603 (inactive),-0.814 (inactive),1.14 (inactive),0.0992 (inactive),-0.249 (inactive),0.52,-0.379,0.0137 (inactive),0.756,-0.315,-1.13 (inactive)
COC(=O)[C@H](C)NC(=O)[C@@H](C)CO,-1.1,-0.0616 (inactive),-1.15 (inactive),0.38 (inactive),-0.351 (inactive),0.312 (inactive),-1.45 (inactive),-0.489 (inactive),-0.855,-0.102,0.316 (inactive),0.332,-0.613,-1.61 (inactive)
COc1ccc(COC(=O)NN=C2C[C@@H](O)[C@@H](O)[C@@H]3[C@@H]4C(=O)N(c5ccc(F)cc5F)C(=O)[C@@H]4CC[C@@H]23)cc1,0.631,0.64 (inactive),0.527 (inactive),0.0922 (inactive),-0.176 (inactive),0.968 (inactive),0.583 (inactive),0.644 (inactive),0.635,-0.173,-0.413 (inactive),-0.0386,-0.351,-3.33 (inactive)
CC(CCN1CCc2nc(-c3ccccc3)c(-c3ccccc3)cc2C1)=NO[C@@H](C)c1cn([C@H](CO)Cc2ccccc2)nn1,-1.41,-3.25 (inactive),-0.996 (inactive),-1.81 (inactive),-0.23 (inactive),-2.23 (inactive),-0.249 (inactive),-0.147 (inactive),-0.914,-0.376,-0.416 (inactive),-0.346,-0.17,-4.81 (inactive)
CO[C@@H]1COC(=O)CCC[C@@H](C)[C@H](OC)COC(=O)[C@H](Cc2ccccc2)NC(=O)CC=C[C@H]1C,0.229,-0.987 (inactive),-0.15 (inactive),0.615 (inactive),-0.291 (inactive),0.926 (inactive),0.024 (inactive),0.407 (inactive),1.05,0.0155,0.0232 (inactive),-0.282,-1.34,-3.5 (inactive)
O=C1[C@H]2[C@H]3[C@H](O)[C@H](O)CC(=NO[C@@H]4O[C@H](CO)[C@@H](O)[C@H](O)[C@H]4O)[C@H]3CC[C@H]2C(=O)N1C1CCCCC1,0.241,0.205 (inactive),-0.655 (inactive),0.26 (inactive),-0.613 (inactive),-0.629 (inactive),0.411 (inactive),0.232 (inactive),-0.815,0.155,0.269 (inactive),0.653,0.418,-4.7 (inactive)
COc1ccc(O[C@H]2C=C[C@@H](c3ccccc3)O[C@@H]2COC(=O)CCC(C)=NO[C@@H](C)c2cc(-c3c(C)cc(C)cc3C)no2)cc1,0.716,1.04 (inactive),0.622 (inactive),0.188 (inactive),-0.421 (inactive),0.108 (inactive),0.291 (inactive),-0.893 (inactive),1.14,-0.151,-0.491 (inactive),-0.782,-0.739,-0.508 (inactive)
CC(=O)OC[C@H]1O[C@@H](ON=C(C)CCN2CCc3nc(-c4ccccc4)c(-c4ccccc4)cc3C2)[C@H](OC(C)=O)[C@@H](OC(C)=O)[C@@H]1OC(C)=O,-0.182,-0.909 (inactive),-0.653 (inactive),-0.24 (inactive),0.0039 (inactive),-0.127 (inactive),-1.11 (inactive),-2.14 (inactive),-0.323,0.0819,0.0113 (inactive),0.71,-1.08,-5.05 (inactive)
CC(C)[C@@H](OCc1ccccc1)[C@H](C)C=NO[C@H](C)c1cn([C@H](CO)Cc2ccccc2)nn1,-1.01,-3.51 (inactive),-2.02 (inactive),-0.926 (inactive),-0.324 (inactive),-2.3 (inactive),-0.0325 (inactive),-0.0205 (inactive),-1.67,-0.0287,-0.2 (inactive),0.353,0.325,-4.42 (inactive)
